Compound activity from PubChem.
Sampled rows, rich in hits. Any-hit rate of the full collection: about 3.1%.
MITF act – activators of MITF-driven TRPM1 promoter reporter, primary screen, cell-based, SK-MEL-5, luciferase, single point. SK-MEL-5 TRPM1-promoter luciferase, 24 h; % of positive control, neutral wells = 0. 300,000 compounds, 0.75% hits. activation, % at 12.5 µM;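 active = mean activation of at least 80% with every replicate also reaching 80%; inconclusive = mean reaches 80% but some replicate falls short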;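 also: 0% = neutral control wells and 100% = parthenolide positive control wells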
esBAF inh – Bmi1 luciferase reporter increase in mESCs, primary screen, esBAF inhibitor project, mouse ES cells, Bmi1 luciferase knock-in, single point. 24 h; 100% = twice the neutral-well signal. reporter increase, % at 12.5 µM. 350,000 compounds, 2% hits; in the data active = activation above about 40%; inconclusive = no clear call, values can overlap the other calls;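 also: 0% = median of the plate's neutral control wells and 100% = double that signal; a rise in the Bmi1 reporter signal indicates esBAF inhibition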
Rtt109 Vps75 – inhibitors of C. albicans Rtt109/Vps75 HAT, primary screen, biochemical, ThioGlo CoA-SH fluorescence, plate reader | Histone acetyltransferase RTT109 (Candida albicans (strain SC5314 / ATCC MYA-2876)), … | 330,000 compounds, 0.16% hits | inhibition, % at 34.9 µM | purified Rtt109/Vps75, 4 h;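 active = inhibition of at least 50% in every replicate; inconclusive = best replicate reaches 50% inhibition but some replicates fall short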
Target sequence (Q5AAJ8 whole entry, looked up): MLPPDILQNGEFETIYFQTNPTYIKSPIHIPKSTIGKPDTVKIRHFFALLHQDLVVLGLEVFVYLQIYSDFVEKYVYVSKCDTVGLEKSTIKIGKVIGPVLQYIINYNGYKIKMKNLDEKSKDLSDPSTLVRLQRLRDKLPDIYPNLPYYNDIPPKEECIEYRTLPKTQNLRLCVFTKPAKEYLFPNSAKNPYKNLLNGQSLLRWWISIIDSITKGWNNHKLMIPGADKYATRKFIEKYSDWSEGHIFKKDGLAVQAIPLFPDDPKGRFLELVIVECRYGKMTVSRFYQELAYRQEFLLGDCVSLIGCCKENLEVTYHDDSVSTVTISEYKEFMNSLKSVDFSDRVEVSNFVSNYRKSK
Wnt bcat act – Wnt/beta-catenin pathway activators, primary screen, cell-based, plate reader, single point; AID 743398, 2014; 300,000 compounds, 1.2% hits; Wnt/beta-catenin reporter cell assay, activator; activation, % at 9.35 µM; in the data active = activation above about 30%, passing the limit was not always enough; inconclusive = no clear call, values can overlap the other calls;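 also: 0% = neutral control wells and 100% = positive control wells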
C2C12 statin – suppressors of statin myotoxicity in C2C12 myotubes, primary screen, cell-based, single point, plate reader | 330,000 compounds, 0.78% hits | rescue of ATP level, % at 7.49 µM | C2C12 myotubes + simvastatin, ATP luminescence, 48 h; scaled: DMSO 0, geranylgeraniol control 100 | AID 602340, 2012;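 active = mean ATP rescue above about 67%, or every replicate alone reaching that limit, limit read from the data, passing the limit was not always enough; inconclusive = no clear call, values can overlap the other calls; inactive = mean under the limit and some replicate under it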;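 also: myotubes were challenged with 10 µM simvastatin during compound exposure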
* hit, by the source's call; ? = inconclusive; . = no result shown.

SMILES	MITF act	esBAF inh	Rtt109 Vps75	Wnt bcat act	C2C12 statin
Cc1ccccc1C(=O)Oc1ccc2ccc(O)cc2c1	.	61.6*	-0.9	-1.6	11.5
C[C@@H]1CCCCO[C@H](CN(C)CC2CCCCC2)[C@@H](C)CN([C@H](C)CO)C(=O)c2cc(NC(=O)Nc3ccc4c(c3)OCO4)ccc2O1	.	-4.6	.	.	32.9
CO[C@H]1CN(C)C(=O)c2ccc(NC(=O)c3nc4ccccc4s3)cc2OC[C@@H](C)NC[C@H]1C	.	3.6	.	.	26.2
COc1ccc(S(=O)(=O)N[C@@H]2CC[C@H](CC(=O)NCCc3ccncc3)O[C@@H]2CO)cc1	.	-0.4	.	.	11.4
COc1ccc(-c2nc(CS(=O)(=O)CC(=O)Nc3ccc(Cl)cc3)c(C)o2)cc1	13.6	66.4*	-4.6	-2.1	10.5
CCCC/C=C1\CCc2c([nH]c3ccccc23)C1=O	64.9	?	-12.0	3.7	-6.6
COc1cccc(CNC(=O)C[C@@H]2CC[C@@H](NC(=O)C3CC3)[C@@H](CO)O2)c1	.	0.8	.	.	-1.7
Cc1oc(-c2ccc(Cl)cc2)[n+]([O-])c1C	8.3	-5.5	2.7	-0.1	75.6*
O=C(N/N=C/c1ccc[nH]1)c1sc2ccccc2c1Cl	6.3	55.3*	19.2	0.5	4.4
C[C@H](CO)N1C[C@H](C)[C@@H](CN(C)S(=O)(=O)c2cn(C)cn2)Oc2c(NC(=O)C3CCOCC3)cccc2C1=O	.	-3.7	.	.	-9.6
C[C@@H]1CN([C@H](C)CO)C(=O)c2cc(/C=C/c3ccccc3)cnc2O[C@H]1CN(C)S(=O)(=O)c1cccs1	.	-4.1	.	.	-20.3
C[C@@H]1CN([C@@H](C)CO)C(=O)c2cc(-c3cccc(F)c3)cnc2O[C@@H]1CN(C)Cc1ccccn1	.	-7.8	.	.	-7.0
COc1ccc(C(=O)COc2ccccc2C(N)=O)cc1	33.7	3.3	1.1	4.8	-1.2
Cc1ccc(C)c(OCc2cc(C(=O)NC3CCOC(C)(C)C3)no2)c1 (stereo not given)	17.1	50.9*	5.3	12.1	-18.6
C[C@H](CO)N1C[C@H](C)[C@H](CN(C)C(=O)Cc2cccnc2)Oc2ncc(C#CCc3ccccc3)cc2C1=O	.	-7.7	.	.	10.5
COc1ccc(S(=O)(=O)Nc2ccc3c(c2)C(=O)N([C@H](C)CO)C[C@@H](C)[C@@H](CN(C)C(=O)Nc2ccc(C(F)(F)F)cc2)OCCCC[C@@H](C)O3)cc1	.	11.8	.	.	.
N/C(=N\OC(=O)/C=C/c1ccccc1)c1cccnc1	50.7	.	-2.1	.	.
Cc1ccc(OCc2cc(C(=O)N(C)CC3CCOCC3)no2)cc1C	95.9*	68.6*	12.7	17.3	2.0
Clc1ccc(SCc2cn3ccccc3n2)cc1	?	.	2.2	15.8	.
O=C(CCCSc1nc(-c2ccco2)cc(C(F)(F)F)n1)NCc1cccs1	.	0.3	-4.0	-3.1	125.7*
C[C@H]1CCCCO[C@H](CN(C)S(=O)(=O)c2cccs2)[C@@H](C)CN([C@@H](C)CO)C(=O)c2cc(NC(=O)Nc3ccccc3)ccc2O1	.	-5.0	.	.	.
Nc1c(C(=O)Nc2ccccc2)sc2nc(-c3cccnc3)ccc12	.	.	.	8.1	.
COc1ccc(-n2nc(C(=O)NCC(=O)N3CCN(c4ccccc4)CC3)c3ccccc3c2=O)cc1OC	46.7	45.1*	5.6	14.2	2.5
CCC(=O)Nc1ccc(Br)cn1	-4.7	-0.1	-7.0	-1.3	-2.6
Cc1ccccc1NC(=O)CC(=O)Nc1ccccc1C	-11.1	-4.7	-2.6	-1.7	9.4
SMILES	MITF act	esBAF inh	Rtt109 Vps75	Wnt bcat act	C2C12 statin
C/C(=N\Nc1ccccn1)c1ccc2c(c1)OCO2	35.5	61.3*	.	10.2	-9.6
CC1CCN(S(=O)(=O)c2ccc(C(=O)Nc3ccccn3)cc2)CC1	51.7	.	-7.0	19.6	.
CC(C)CNC(=O)c1cc(-c2ccc3c(c2)OCO3)on1	.	2.6	-0.7	35.0*	7.7
O=C(c1ccc(Cl)cc1Cl)N1CCc2ccccc21	-3.0	-8.1	-0.5	-0.8	12.6
Clc1ccc(SCc2cc(-c3ccccc3)on2)cc1	5.0	-3.6	-2.3	-2.0	-8.5
Cc1noc(C)c1S(=O)(=O)N(C)C[C@@H]1Oc2c(NC(=O)C3CC3)cccc2C(=O)N([C@@H](C)CO)C[C@@H]1C	.	0.2	.	.	-28.8
Cc1ccc(NC(=O)CSc2nnc(-c3ccncc3)o2)cc1	15.6	7.4	2.6	4.9	7.0
CC(C)CC#Cc1ccc2c(c1)O[C@H](CN(C)C(=O)Cc1cccnc1)[C@@H](C)CN([C@H](C)CO)S2(=O)=O	.	8.1	.	.	-6.7
Cc1ccc(CSCC(=O)Nc2ccc3c(c2)OCO3)cc1	-8.3	2.1	2.4	-1.1	102.7*
COc1ccc(-c2csc(NC(=O)c3ccoc3C)n2)cc1	86.3*	.	-8.6	12.6	.
O=C(Nc1ccccn1)c1ccc(Cl)s1	161.4*	.	-2.4	16.4	.
CC=Cc1ccc2n(c1=O)C[C@@H]1[C@@H](CO)[C@H](C(=O)N[C@@H](C)c3ccccc3)N(C)[C@H]21 (mixture of isomers)	.	-7.1	.	.	1.5
O=C(CSC1=NC2(CCCCCC2)N=C1c1ccccc1)Nc1ccc2c(c1)OCCO2	6.0	-2.0	-12.1	0.0	-2.7
COC(=O)c1cccc(-n2sc3ccccc3c2=O)c1	27.2	27.7	130.1*	21.0	4.6
CCCCN(CCCC)S(=O)(=O)c1ccc(NC(=O)CN2CCOCC2)cc1	0.4	-2.9	1.0	-3.0	129.7*
CCOc1ccc(N2C(=O)CC(Sc3ccccc3C(=O)O)C2=O)c([N+](=O)[O-])c1 (stereo not given)	6.2	.	65.4*	-0.6	.
O=C(COc1ccc(C(=O)c2ccccc2)cc1)NC1CCCCCC1	-8.0	.	3.0	48.6*	.
O=C(CSc1ccc2c(c1)OCCO2)Nc1ccc2c(c1)OCO2	8.2	15.8	-0.4	-1.9	.
C[C@@H]1CN(C(=O)c2cc(COc3cccc(C(F)(F)F)c3)on2)C[C@H](C)O1	103.0*	57.2*	0.7	22.6	-18.0
COc1cccc(-n2cnc3sc(-c4ccccc4)cc3c2=O)c1	101.1*	47.1*	-2.8	24.2	-30.3
Cc1ccc(-n2nnc(-c3cccnc3Cl)n2)cc1	61.2	-8.1	0.3	31.5*	3.9
CN(Cc1cccs1)C(=O)c1ccc(S(=O)(=O)N2CCCCC2)cc1	-0.3	.	-6.2	-2.9	.
Cc1ccc(N/C=C/C(=O)c2ccc(C)cc2)cc1	63.2	1.7	-5.3	.	-22.9
COc1ccc2c(c1)CCc1c(C(=O)NC3CCCCC3)noc1-2	90.7*	-4.7	4.6	.	-14.1
O=C(Cc1ccccc1)Nc1cc2c(cc1Cl)OCCCO2	94.1*	63.8*	-3.2	14.4	7.7
COc1ccc(C(=O)Nc2cccc(OC(=O)c3ccco3)c2)cc1	110.1*	10.9	-3.7	27.9	1.4
CC(=O)c1ccc(NC(=O)Nc2ccc(Cl)cc2)cc1	125.4*	65.6*	-0.8	17.4	-12.8
